According to PubChem BioAssay (NCATS):
Results filed as inconclusive are left out. Active and inactive are the calls of the source. Calls follow the shape of the dose curve; as a rule, active = well fitted curve in the direction sought with a large enough effect; inconclusive = small, poorly fitted or top-dose-only effect, or another doubt; inactive = no such curve, though single readings can be large; an effect the other way counts as inactive or inconclusive.

Assays:
[1] = Quantitative High-Throughput drug screen in 47 multiple myeloma cell lines against the NCATS MIPE library collection: NCIH929_DSMZ cell viability assay (AID 1918978); also: nearly all actives have a fitted effect of over 35% in size
Summary of the method: (§1)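 Plated at 500 cells per well, myeloma lines received MIPE 4.0 compounds by pin tool. Following 48 h culture at 37 °C, CellTiter-Glo luminescence gave viability relative to DMSO and media-only controls.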

[2] = Quantitative High-Throughput drug screen in 47 multiple myeloma cell lines against the NCATS MIPE library collection: MM1S_ATCC cell viability assay (AID 1918980); also: nearly all actives have a fitted effect of over 45% in size
Summary of the method: as §1

[3] = Quantitative High-Throughput drug screen in 47 multiple myeloma cell lines against the NCATS MIPE library collection: MM1R_ATCC cell viability assay (AID 1918981); also: nearly all actives have a fitted effect of over 35% in size
Summary of the method: as §1

[4] = Quantitative High-Throughput drug screen in 47 multiple myeloma cell lines against the NCATS MIPE library collection: KMS28PE_JCRB cell viability assay (AID 1918983); also: nearly all actives have a fitted effect of over 35% in size
Summary of the method: as §1

[5] = Quantitative High-Throughput drug screen in 47 multiple myeloma cell lines against the NCATS MIPE library collection: L363_DSMZ cell viability assay (AID 1918984); also: nearly all actives have a fitted effect of over 40% in size
Summary of the method: as §1

[6] = Quantitative High-Throughput drug screen in 47 multiple myeloma cell lines against the NCATS MIPE library collection: KMS34_JCRB cell viability assay (AID 1918985); also: nearly all actives have a fitted effect of over 40% in size
Summary of the method: as §1

[7] = Quantitative High-Throughput drug screen in 47 multiple myeloma cell lines against the NCATS MIPE library collection: OCIMY7_PLB cell viability assay (AID 1918987); also: nearly all actives have a fitted effect of over 65% in size
Summary of the method: as §1

[8] = Quantitative High-Throughput drug screen in 47 multiple myeloma cell lines against the NCATS MIPE library collection: SKMM1_PLB cell viability assay (AID 1919863); details: SKMM1 myeloma viability, CellTiter-Glo ATP, 48 h; viability: hits give low values; also: nearly all actives have a fitted effect of over 35% in size; as to viability: series mostly up to about 46 µM
Summary of the method: as §1

[9] = Quantitative High-Throughput drug screen in 47 multiple myeloma cell lines against the NCATS MIPE library collection: OPM1_PLB cell viability assay (AID 1918989); also: nearly all actives have a fitted effect of over 40% in size
Summary of the method: as §1

[10] = Quantitative High-Throughput drug screen in 47 multiple myeloma cell lines against the NCATS MIPE library collection: KMS21BM_JCRB cell viability assay (AID 1918974)
Summary of the method: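 Luminescent ATP measurement with CellTiter-Glo gives viability, scaled between DMSO-only wells (100%) and media-only wells (0%). Cells, 500 per well, faced library compounds for 48 hours at 37C.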
Potency is read from the fitted curve at half-maximal effect.

C[C@@H]1O[C@@H](O[C@H]2C[C@@H](O)[C@]3(CO)[C@H]4[C@H](O)C[C@]5(C)[C@@H](C6=CC(=O)OC6)CC[C@]5(O)[C@@H]4CC[C@]3(O)C2)[C@H](O)[C@H](O)[C@H]1O
active: Potency [1] 59 nM | Potency [2] 59 nM | Potency [3] 52.6 nM | Potency [4] 20.9 nM | Potency [5] 46.9 nM | Potency [6] 59 nM | Potency [7] 14.8 nM | Potency [8] 59 nM

COC[C@H]1OC(=O)c2coc3c2[C@@]1(C)C1=C(C3=O)C2CCC(=O)[C@@]2(C)C[C@H]1OC(C)=O (stereo partly specified)
active: Potency [1] 469 nM | Potency [2] 14800 nM | Potency [3] 1180 nM | Potency [4] 6620 nM | Potency [5] 11800 nM | Potency [6] 7430 nM | Potency [7] 743 nM | Potency [9] 833 nM | Potency [8] 2960 nM

Cc1cc(SCc2sc(-c3ccc(C(F)(F)F)c(F)c3)nc2C)ccc1OCC(=O)O
active: Potency [1] 20900 nM | Potency [2] 9350 nM | Potency [7] 20900 nM | Potency [9] 20900 nM

O=P1(NCCCl)OCCCN1CCCl (stereo unspecified)
active: Potency [10] 7430 nM | Potency [7] 8330 nM | Potency [9] 16600 nM
inactive: Potency [1]

O=c1[nH]c2ccccc2n1CCCN1CCC(n2c(=O)[nH]c3cc(Cl)ccc32)CC1
active: Potency [10] 118 nM | Potency [2] 41.8 nM
inactive: Potency [3] | Potency [4] | Potency [9] | viability [8] 125%

COc1ccc2c(c1OC)CN1CCc3cc4c(cc3C1C2)OCO4 (stereo unspecified)
inactive: Potency [1] | Potency [6] | Potency [7] | Potency [9] | viability [8] 104%
active: Potency [5] 5900 nM

CN1CCN(C(=O)O[C@H]2c3nccnc3C(=O)N2c2ccc(Cl)cn2)CC1
inactive: Potency [1] | Potency [2] | Potency [3] | Potency [6] | Potency [7] | Potency [9]

CC1=C2C[C@@H]3[C@@H](CC=C4C[C@@H](O)CC[C@@]43C)[C@@H]2CC[C@]12O[C@H]1C[C@H](C)CN[C@H]1[C@H]2C
active: Potency [3] 14800 nM | Potency [9] 46.9 nM
inactive: Potency [1] | Potency [6]

COC1(CS(=O)c2ccccc2)CCN(CCc2c[nH]c3ccc(F)cc23)CC1 (stereo unspecified)
inactive: Potency [10] | Potency [1] | Potency [3] | Potency [6] | viability [8] 116%
active: Potency [4] 8330 nM

CC(C)CC(N(C)C)C1(c2ccc(Cl)cc2)CCC1 (stereo unspecified)
active: Potency [2] 5260 nM
inactive: Potency [1] | Potency [5] | Potency [6] | Potency [9]

CN(C)CCN(C)CCc1ccc(Cl)c(Cl)c1
inactive: Potency [1] | Potency [3] | Potency [4] | Potency [9]

COc1ccc(C(CN(C)C)C2(O)CCCCC2)cc1 (stereo unspecified)
inactive: Potency [1] | Potency [3] | Potency [5] | Potency [6] | Potency [9]

COc1ccc(C(=O)c2c(C)n(CCN3CCOCC3)c3ccccc23)cc1
inactive: Potency [1] | Potency [3] | Potency [4] | Potency [9]

Cn1c(CCCC(=O)O)nc2cc(N(CCCl)CCCl)ccc21
active: Potency [1] 13200 nM | Potency [2] 23500 nM | Potency [3] 18700 nM | Potency [4] 7430 nM | Potency [7] 6620 nM
inactive: Potency [5] | Potency [9]

C#CCN(C)[C@H](C)Cc1ccccc1
inactive: Potency [1] | Potency [2] | Potency [5] | Potency [6] | Potency [9]
active: Potency [8] 16600 nM

CN(C)[C@@H]1C(=O)C(C(N)=O)=C(O)[C@@]2(O)C(=O)C3=C(O)c4c(O)cccc4[C@@](C)(O)[C@H]3C[C@@H]12
inactive: Potency [1] | Potency [5]

Fc1ccc(C(OCCN2CCN(CCCc3ccccc3)CC2)c2ccc(F)cc2)cc1
inactive: Potency [5]
active: Potency [1] 13200 nM | Potency [2] 18700 nM | Potency [3] 16600 nM | Potency [4] 23500 nM | Potency [7] 7430 nM | Potency [9] 16600 nM | Potency [8] 23500 nM

O=C(O)C(=O)c1cn(Cc2ccccc2)c2ccc(-c3ccc(OC(F)(F)F)cc3)cc12
active: Potency [2] 23500 nM | Potency [4] 3320 nM | Potency [8] 3720 nM
inactive: Potency [3] | Potency [6] | Potency [9]

C=C(C)[C@H]1Cc2c(ccc3c2O[C@@H]2COc4cc(OC)c(OC)cc4[C@@H]2C3=O)O1
active: Potency [10] 209 nM | Potency [1] 1870 nM | Potency [2] 1320 nM | Potency [3] 526 nM | Potency [5] 148 nM | Potency [7] 1050 nM | Potency [9] 7430 nM

Cc1sc2c(c1C)C(c1ccc(Cl)cc1)=N[C@@H](CC(=O)OC(C)(C)C)c1nnc(C)n1-2
active: Potency [1] 148 nM | Potency [2] 1320 nM | Potency [3] 332 nM | Potency [4] 235 nM | Potency [5] 132 nM | Potency [6] 235 nM | Potency [9] 74.3 nM | Potency [8] 372 nM

O=C1CC[C@@]2(O)[C@H]3Cc4ccc(O)c5c4[C@@]2(CCN3CC2CC2)[C@H]1O5
active: Potency [9] 7430 nM
inactive: Potency [1] | Potency [2] | Potency [4] | Potency [6] | viability [8] 110%

CC(O)(CS(=O)(=O)c1ccc(F)cc1)C(=O)Nc1ccc(C#N)c(C(F)(F)F)c1 (stereo unspecified)
active: Potency [1] 187 nM | Potency [2] 132 nM | Potency [3] 1050 nM | Potency [5] 1480 nM | Potency [7] 743 nM | Potency [9] 3320 nM

C[C@@H]1[C@@H](CC(C[C@H]2O[C@@H]3O[C@]4(C)CC[C@@H]5[C@H](C)CC[C@@H]([C@H]2C)[C@@]35OO4)C[S+](=O)([O-])c2ccc(COC(=O)N(C)C)cc2)O[C@@H]2O[C@]3(C)CC[C@H]4[C@H](C)CC[C@@H]1[C@@]24OO3 (stereo partly specified)
active: Potency [1] 83.3 nM | Potency [2] 526 nM | Potency [3] 332 nM | Potency [4] 209 nM | Potency [5] 46.9 nM | Potency [6] 74.3 nM | Potency [7] 83.3 nM | Potency [9] 372 nM | Potency [8] 166 nM

CNCC(O)c1ccc(O)cc1 (stereo unspecified)
inactive: Potency [1] | Potency [4] | Potency [6] | Potency [7] | Potency [9]
active: Potency [2] 14800 nM | Potency [3] 4180 nM

C[C@@H]1[C@@H](C(=O)C[C@H]2O[C@@H]3O[C@]4(C)CC[C@@H]5[C@H](C)CC[C@@H]([C@H]2C)[C@@]35OO4)O[C@@H]2O[C@]3(C)CC[C@H]4[C@H](C)CC[C@@H]1[C@@]24OO3
active: Potency [1] 132 nM | Potency [2] 16600 nM | Potency [3] 3720 nM | Potency [4] 418 nM | Potency [5] 59 nM | Potency [6] 235 nM | Potency [7] 74.3 nM | Potency [9] 418 nM | Potency [8] 743 nM

CCCC(C)(COC(N)=O)COC(=O)NC(C)C (stereo unspecified)
inactive: Potency [1] | Potency [3] | Potency [4] | Potency [5] | Potency [7]

N[C@@H](Cc1ccc(N(CCCl)CCCl)cc1)C(=O)O
active: Potency [1] 3320 nM | Potency [2] 13200 nM | Potency [3] 2640 nM | Potency [4] 16600 nM | Potency [5] 5260 nM | Potency [6] 16600 nM | Potency [7] 662 nM | Potency [9] 13200 nM | Potency [8] 26400 nM

Cc1cccc(C)c1NC(=O)CN1CCCC1=O
active: Potency [2] 235 nM
inactive: Potency [1] | Potency [3] | Potency [4] | Potency [5] | Potency [6] | Potency [7] | viability [8] 118%

Cn1cc(C2=C(c3cn(C4CCN(Cc5ccccn5)CC4)c4ccccc34)C(=O)NC2=O)c2ccccc21
inactive: viability [8] 86.1%
active: Potency [10] 166 nM | Potency [1] 5900 nM | Potency [2] 7430 nM | Potency [3] 13200 nM | Potency [5] 833 nM | Potency [6] 10500 nM | Potency [7] 3720 nM | Potency [9] 16600 nM

NCC1(CC(=O)O)CCCCC1
inactive: Potency [1] | Potency [2] | Potency [4] | Potency [9] | viability [8] 140%

CNC(=O)N1N=C(c2ccc(N)cc2)c2cc3c(cc2CC1C)OCO3 (stereo unspecified)
active: Potency [10] 1480 nM | Potency [2] 16600 nM | Potency [4] 4690 nM | Potency [5] 5260 nM | Potency [7] 1480 nM | Potency [9] 4690 nM | Potency [8] 5260 nM

COC[C@@H](NC(C)=O)C(=O)NCc1ccccc1
inactive: Potency [1] | Potency [3] | Potency [4] | Potency [5] | Potency [6] | Potency [9] | viability [8] 103%

CNC(=O)c1ccc(N2C(=S)N(c3ccc(C#N)c(C(F)(F)F)c3)C(=O)C23CCC3)cc1F
inactive: Potency [4]
active: Potency [1] 1320 nM | Potency [2] 1050 nM | Potency [3] 13200 nM | Potency [7] 2960 nM

CN(C)CCc1ccc(O)cc1
inactive: Potency [10] | Potency [1] | Potency [2] | Potency [3] | Potency [4] | Potency [6] | Potency [7] | Potency [9] | viability [8] 107%
